The list is not random: actives were taken first. Their share in the collection is about 10%.
Pf growth 48h: P. falciparum growth inhibition at 48 hours (one generation). AID 504832. P. falciparum luciferase growth in erythrocytes, 48 h. actives 5.9% (n = 310,000). Potency, µM (titrated, usually from 28.7 µM), inactives show at the top dose activity change, negative = inhibition, usual class: inhibitors; also: % is scaled to controls: 0 for no effect and ±100 for the full control effect
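Luciferase-expressing parasites in RBCs, 2% Hct / 0.1% parasitemia final; RPMI 1640 + 0.5% Albumax; 37 C, 5% CO2, one generation; luminescence read-out, lower signal = inhibition.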
SARS PLpro yeast: blocks SARS-CoV papain-like protease in a yeast assay | actives 0.19% (n = 330,000) | Potency, µM (highest dose often 32.9 µM), inactives show at the top dose activity, positive = growth rescue, actives largely listed as activators | S. cerevisiae expressing SARS-CoV PLpro, growth rescue; calls by dose curve; also: 0% is about no effect; nearly all actives have a fitted effect of over 55% in size
NS1 inh: blocks influenza NS1 protein function | Potency, µM (top dose mostly 46.1 µM), inactives show at the highest dose activity, positive = more growth | actives 0.4% (n = 270,000) | AID 2326; calls by dose curve; also: actives are rising curves; nearly all actives have a fitted effect of over 50% in size
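Compounds were scored for reversing the slow growth caused by influenza A NS1 in S. cerevisiae, measured by optical density at 600 nm. Assay medium contained 2% galactose at pH 6.0; NS1-free yeast of the same strain were the positive control.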
Pf growth 96h: inhibits malaria parasite growth, 96 h; Potency, µM (highest dose often 28.7 µM), inactives show top-dose activity change, negative = inhibition, usual class: inhibitors; AID 504834; actives 6.9% (n = 320,000); P. falciparum luciferase reporter growth, 96 h; also: % is scaled to controls: 0 for no effect and ±100 for the full control effect
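Delayed-death screen, second-generation endpoint: infected erythrocytes, 2% hematocrit, 0.05% parasitemia final; 96 hours at 37 C, 5% CO2; luciferase detection reagent; luminescence decrease equals reduced growth.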
* = called active by the depositor; [ ] = dose if it differs, or a comment. Unless noted, calls follow the shape of the dose curve; as a rule, active = well fitted inhibition curve with a large enough effect; inconclusive = small, poorly fitted or top-dose-only effect, or another doubt; inactive = no such curve, though single readings can be large or run the other way. Potency is read from the fitted curve at half-maximal effect.

For CN(Cc1ccccc1)S(=O)(=O)c1ccc2[nH]c(=O)ccc2c1 the results were Pf growth 48h 7.4%, SARS PLpro yeast -1.0%, NS1 inh -3.2% and Pf growth 96h 14.7µM*.
COc1ccc(-c2ccc(C(C)=O)cc2)cc1[C@H]1[C@@H]2C=CCC[C@@]2(C)C(=O)N1Cc1ccccc1 was read as Pf growth 48h inconclusive, SARS PLpro yeast -1.5%, NS1 inh 3.3% and Pf growth 96h inconclusive.
For CC(C)OC(=O)CC1C(=O)NCCN1C(=O)COc1ccc(C(C)(C)C)cc1 (stereo not drawn) the results were Pf growth 48h inconclusive, SARS PLpro yeast 3.9%, NS1 inh -4.0% and Pf growth 96h 3.5%.
COc1cc(O)c(C(CCN2CCN(c3ccccc3)CC2)c2cc(OC)c(OC)c(OC)c2)c(OC)c1 (stereo not drawn) was read as Pf growth 48h 1.31µM*, SARS PLpro yeast 3.9%, NS1 inh -2.0% and Pf growth 96h 0.928µM*.
For C[C@@H]1CC=C[C@H]2[C@H]1C(=O)N(Cc1ccccc1)[C@H]2c1ccc(/C=C/c2ccccc2)cc1F the results were Pf growth 48h 10.4µM*, SARS PLpro yeast -6.4%, NS1 inh 20.8% and Pf growth 96h inconclusive.
For CCC(C)(C)NC(=O)CN(C(=O)CCC(=O)Nc1nccs1)c1ccccc1C the results were Pf growth 48h -24.3%, SARS PLpro yeast 4.9%, NS1 inh 3.2% and Pf growth 96h 10.4µM*.
Screening O=C(NCc1cccc2[nH]ccc12)C1CCC(=O)N(CCc2ccc(Cl)cc2)C1 (stereo not drawn) returned Pf growth 48h 0.7%, SARS PLpro yeast -10.9%, NS1 inh 11.5% and Pf growth 96h 100.8%.
CCOC(=O)N1CCc2c(sc(NC(=O)c3ccc(S(=O)(=O)N4CCCC4)cc3)c2C#N)C1 was read as Pf growth 48h 11.7µM*, SARS PLpro yeast 24.9%, NS1 inh -20.5% and Pf growth 96h inconclusive.
For Nc1nc(-c2ccc3c(c2)CCCC3)c(CC(=O)O)s1 the results were Pf growth 48h 24.9%, SARS PLpro yeast 0.8%, NS1 inh 8.4% and Pf growth 96h -5.2%.
CC(CCc1ccccc1)NC(=O)N1CCOCC1 (stereo not drawn) was read as Pf growth 48h -6.5%, SARS PLpro yeast 4.6%, NS1 inh -5.1% and Pf growth 96h 10.4µM*.
For Cc1ccc2nc3ccc(N4CCCC4)nn3c(=O)c2c1 the results were Pf growth 48h 171.3%, SARS PLpro yeast -7.9%, NS1 inh -2.7% and Pf growth 96h 4.65µM*.
CC(C)CCN1C(=O)c2ccc(C(=O)OCC(=O)N(CC(C)C)C3CCS(=O)(=O)C3)cc2C1=O (stereo not drawn) was read as SARS PLpro yeast 0.4%.
For CCOC(=O)c1ccc(Nc2ccc(-c3ccc(OC)c(OC)c3)nn2)cc1 the results were Pf growth 48h 11.7µM*, SARS PLpro yeast -0.9%, NS1 inh -6.2% and Pf growth 96h -5.4%.
`CCOC(=O)Nc1ccc2c(COC(=O)CNS(=O)(=O)c3ccc(NC(C)=O)cc3)cc(=O)oc2c1` gave Pf growth 48h 30.8%, SARS PLpro yeast -1.0%, NS1 inh 7.5% and Pf growth 96h 42.5%.
Screening Cc1ccc(C(C)NC(=O)c2ccncc2)c(C)c1 (stereo not drawn) returned Pf growth 48h -18.9%, SARS PLpro yeast -13.7%, NS1 inh 4.6% and Pf growth 96h 17.6%.
`COc1ccc(C2c3ccc(O)cc3Oc3ncn4nc(-c5ccncc5)nc4c32)cc1OC` (stereo not drawn) gave Pf growth 48h 1.31µM*, SARS PLpro yeast 1.0%, NS1 inh 7.5% and Pf growth 96h 3.29µM*.
For O=C(Nc1ccc(F)c(S(=O)(=O)N2CCOCC2)c1)C1CCCCC1 the results were Pf growth 48h 13.1µM*, SARS PLpro yeast 1.8% and Pf growth 96h inconclusive.
Cc1ccc(NC(=O)/C(=C/c2ccco2)c2ccccc2)c(C)c1 was read as SARS PLpro yeast 3.2%, NS1 inh -13.3% and Pf growth 96h 17.6%.
Screening Clc1ccc(C(c2ccccc2Cl)C(Cl)Cl)cc1 (stereo not drawn) returned Pf growth 48h 10.4µM*, NS1 inh -21.5% and Pf growth 96h inconclusive.
Cn1cc(CNCc2cn(C)nc2-c2ccc(C3CCCCC3)cc2)cn1 was read as Pf growth 48h inconclusive, SARS PLpro yeast -0.5%, NS1 inh 1.5% and Pf growth 96h -6.7%.
For N#C/C(=C\c1ccc([N+](=O)[O-])o1)c1nc2ccccc2[nH]1 the results were Pf growth 48h 13.9%, SARS PLpro yeast -110.6%, NS1 inh -27.6% and Pf growth 96h -10.5%.
`O=C1CS/C(=N/N=C/c2cccs2)N1Cc1ccc(F)cc1` gave Pf growth 48h inconclusive, SARS PLpro yeast 1.1%, NS1 inh -8.4% and Pf growth 96h 24.6%.
CCC1Oc2ccccc2N(CC(=O)NCCc2ccc(OC)c(OC)c2)C1=O (stereo not drawn) was read as Pf growth 48h inconclusive, SARS PLpro yeast 0.2%, NS1 inh -1.0% and Pf growth 96h 3.29µM*.
CCN(CC)CC(O)c1ccc(C2CCCC2)cc1 (stereo not drawn) was read as Pf growth 48h 10.4µM*, SARS PLpro yeast 3.9%, NS1 inh 1.8% and Pf growth 96h 13.1µM*.
NNC(=O)c1cc2cc3ccccc3nc2s1 was read as Pf growth 48h inconclusive, SARS PLpro yeast -1.7% and Pf growth 96h 13.1µM*.
For COCCn1c(C)cc(C(=O)CSc2nc3ccccc3c(=O)[nH]2)c1C the results were Pf growth 48h 10.1%, SARS PLpro yeast 8.2%, NS1 inh 6.4% and Pf growth 96h 0.294µM*.
For CCCCN1Cc2cc(C(=O)c3cc(OC)ccc3O)cnc2NC1=O the results were Pf growth 48h inconclusive, SARS PLpro yeast -2.3%, NS1 inh 1.9% and Pf growth 96h 9.28µM*.
For CC(NC(=O)c1ccccc1NC(=O)CN1CCc2ccccc2C1)c1ccccc1 (stereo not drawn) the results were Pf growth 48h inconclusive, SARS PLpro yeast -7.6%, NS1 inh -2.1% and Pf growth 96h 13.1µM*.
`O=c1[nH]c2cc3c(cc2cc1C(c1nnnn1Cc1ccccc1)N1CCN2CCCC2C1)OCCO3` (stereo not drawn) gave Pf growth 48h inconclusive, SARS PLpro yeast 4.9%, NS1 inh inconclusive and Pf growth 96h 11.7µM*.
COc1ccc(C(c2oc(CO)cc(=O)c2O)c2oc(CO)cc(=O)c2O)cc1OC was read as Pf growth 48h 10.2%, SARS PLpro yeast 7.94µM* and Pf growth 96h -57.7%.
For CCSc1ncc(Cl)c(C(=O)N(Cc2ccc(N(C)C)cc2)C2CCS(=O)(=O)C2)n1 (stereo not drawn) the results were Pf growth 48h 10.4µM*, SARS PLpro yeast 1.5%, NS1 inh -12.4% and Pf growth 96h 8.6%.
`Cc1c(Cl)cccc1NC(=O)C1COc2ccccc2O1` (stereo not drawn) gave Pf growth 48h 4.7%, SARS PLpro yeast 0.8%, NS1 inh -13.1% and Pf growth 96h 87.2%.
Screening O=C(Cc1ccccc1)NCCS(=O)c1ccc(Cl)cc1 (stereo not drawn) returned Pf growth 48h 12.2%, SARS PLpro yeast -0.5%, NS1 inh -3.9% and Pf growth 96h 41.7%.

From PubChem BioAssay
